From PubChem BioAssay (EPA / NIEHS)
The source made the active and inactive calls. Rule for the calls: active = hit-call score of the fitted dose curve at least 0.9, where 1 is the maximum; inactive = score below 0.9.

These molecules were tested on Human Leukocyte Antigen - DR isotype (HLADR), HLA-DRA (gene 3122) (assay: BSK_BE3C_HLADR: BioMAP Diversity Plus: BE3C Assay for Human Leukocyte Antigen - DR isotype (HLADR) Biomarker Activity (AID 2283032)). Details: primary human bronchial epithelial cells; actives raise or lower the signal.
Protocol: BSK_BE3C is a cell-based, multiplexed-readout assay that uses bronchial epithelial cell, a human lung primary cell, with measurements taken at 24 hours after chemical dosing in a 96-well plate.BSK_BE3C_HLADR is an assay component measured in the BSK_BE3C assay. It measures HLA-DR antibody related to regulation of gene expression using ELISA technology.Data from the assay component BSK_BE3C_HLADR was analyzed into 1 assay endpoint. This assay endpoint, BSK_BE3C_HLADR, was analyzed with bidirectional fitting relative to DMSO as the negative control and baseline of activity. Using a type of binding reporter, gain or loss-of-signal activity can be used to understand changes in the signaling as they relate to the gene HLA-DRA. Furthermore, this assay endpoint can be referred to as a primary readout, because this assay has produced multiple assay endpoints where this one serves a signaling function. To generalize the intended target to other relatable targets, this assay endpoint is annotated to the cell adhesion molecules intended target family, where the subfamily is MHC Class II.
The levels of cell surface (or secreted, indicated by the prefix "s") biomarker endpoints were measured by ELISA. Overt cytotoxicity to cells in confluent adherent cultures (all systems other than the BT system) was assessed by measuring total protein levels using sulforhodamine B (SRB) staining in parallel cultures at the time of biomarker measurements, indicated as SRB endpoints. For proliferation assays for adherent cell types, individual cell types are cultured at sub-confluence and relative cell numbers quantified by SRB staining at time points optimized for each system (48 h: 3C and CASM3C systems; 72 h: BT and HDF3CGF systems; 96 h: SAg system). SRB was performed by staining cells with 0.1% SRB after fixation with 10% TCA and reading wells at 560 nm.Viability and proliferation of PBMC (T cells) was quantified by Alamar Blue reduction for the SAg and BT systems. For PBMC viability (referred to as PBMC Cytotoxicity within the assay endpoint names), cells were plated (75,000/well in a 96-well plate) and then chemical samples added for 1 h before addition of activators, SEB and TSST-1 (20 ng/mL final concentration each). Cells were incubated for 90 h. Then, Alamar Blue (20 uL/well) (Invitrogen, Cat DAL1100) was added for 6 h, and the plates were read with a fluorescence microplate reader at 546/580 nm (excitation/emission). For PBMC proliferation, cells were plated and activated as above but incubated for only 16 h prior to addition of Alamar Blue. Plates were read after 6 h.
With `CCOP(=S)(OCC)OC(Cl)C(Cl)(Cl)Cl` (stereo not given) the outcome was “inactive”. `CCc1cccc(C)c1N(C(=O)CCl)C(C)COC` (stereo not given) was tested, and the outcome was “inactive”. In the case of `CCc1cnc(C2=NC(C)(C(C)C)C(=O)N2)c(C(=O)O)c1` (stereo not given), the outcome is reported as “inactive”. In the case of `CNC(=O)ON=C(SC)C(=O)N(C)C`, the outcome is reported as “inactive”. `CN(C)C(=O)Nc1cccc(C(F)(F)F)c1` was tested, and the outcome was “inactive”. For `CCOP(=O)(SC(C)CC)N1CCSC1=O` (stereo not given), the outcome was “inactive”. For `CCOC(=O)CC(SP(=O)(OC)OC)C(=O)OCC` (stereo not given), the outcome was “inactive”. In the case of `COP(=O)(OC)SCn1c(=O)oc2cc(Cl)cnc21`, the AC50 is reported as 22 µM (active). In the case of `CCCCOC(=O)c1ccccc1C(=O)O`, the outcome is reported as “inactive”. For `CC(C)N(C(=O)SCC(Cl)=C(Cl)Cl)C(C)C`, the outcome was “inactive”. `CCCOCC(=Nc1ccc(Cl)cc1C(F)(F)F)n1ccnc1` was tested, and the AC50 was 25.7 µM (active). `CC(=NC#N)N(C)Cc1ccc(Cl)nc1` was tested, and the outcome was “inactive”. In the case of `CCOP(=S)(OCC)Oc1ccc2c(C)c(Cl)c(=O)oc2c1`, the outcome is reported as “inactive”. In the case of `CN(C)NC(=O)CCC(=O)O`, the outcome is reported as “inactive”. With `CCOP(=O)(OCC)Oc1cc(C)nc(C(C)C)n1` the outcome was “inactive”. With `CCOP(=S)(Oc1cnc(C(C)(C)C)nc1)OC(C)C` (stereo not given) the outcome was “inactive”. With `C[Si](Cn1cncn1)(c1ccc(F)cc1)c1ccc(F)cc1` the outcome was “inactive”. In the case of `CCCCOC(=O)[C@@H](C)Oc1ccc(Oc2ccc(C#N)cc2F)cc1`, the outcome is reported as “inactive”. For `CC1(C(=O)Nc2ccc(O)c(Cl)c2Cl)CCCCC1`, the outcome was “inactive”. With `CCNc1nc(Cl)nc(NC(C)(C)C#N)n1` the outcome was “inactive”. In the case of `C#CCC1=C(C)C(OC(=O)C2C(C=C(C)C)C2(C)C)CC1=O` (stereo not given), the outcome is reported as “inactive”. In the case of `CNc1cnn(-c2cccc(C(F)(F)F)c2)c(=O)c1Cl`, the AC50 is reported as 23.7 µM (active). In the case of `COP(=O)(NC(C)=O)SC` (stereo not given), the outcome is reported as “inactive”. For `Nc1nc(N)nc(NC2CC2)n1`, the outcome was “inactive”. With `COc1cccc(C(=O)NN(C(=O)c2cc(C)cc(C)c2)C(C)(C)C)c1C` the outcome was “inactive”. With `CCC(CC)Nc1c([N+](=O)[O-])cc(C)c(C)c1[N+](=O)[O-]` the outcome was “inactive”. In the case of `CON=C(C(=O)OC)c1ccccc1CON=C(C)c1cccc(C(F)(F)F)c1`, the outcome is reported as “inactive”. With `CNC(=O)Oc1cccc2c1OC(C)(C)O2` the outcome was “inactive”. For `Cc1nn(-c2cc(NS(C)(=O)=O)c(Cl)cc2Cl)c(=O)n1C(F)F`, the outcome was “inactive”. `CCOP(=S)(OCC)SCCSCC` was tested, and the outcome was “inactive”. With `CC(Oc1cccc(Cl)c1)C(=O)O` (stereo not given) the outcome was “inactive”. `CCCSP(=O)(OCC)Oc1ccc(Br)cc1Cl` (stereo not given) was tested, and the AC50 was 32.1 µM (active). In the case of `CC1=NNC(=O)N(/N=C/c2cccnc2)C1`, the outcome is reported as “inactive”. For `CCCOc1nn(C(=O)NS(=O)(=O)c2ccccc2C(=O)OC)c(=O)n1C`, the outcome was “inactive”. With `COP(=O)(OC)OC(Br)C(Cl)(Cl)Br` (stereo not given) the AC50 was 27.7 µM (active). `CSc1nnc(C(C)(C)C)c(=O)n1N` was tested, and the outcome was “inactive”. For `CC[C@H](C)[C@H]1O[C@]2(C=C[C@@H]1C)C[C@@H]1C[C@@H](C/C=C(\C)[C@@H](O[C@H]3C[C@H](OC)[C@@H](O[C@H]4C[C@H](OC)[C@@H](NC)[C@H](C)O4)[C@H](C)O3)[C@@H](C)/C=C/C=C3\CO[C@@H]4[C@H](O)C(C)=C[C@@H](C(=O)O1)[C@]34O)O2`, the AC50 was 3.98 µM (active). With `Nc1c(Cl)cc([N+](=O)[O-])cc1Cl` the AC50 was 12.6 µM (active). In the case of `N#CSCSC#N`, the outcome is reported as “inactive”. In the case of `CC(C1CC1)C(O)(Cn1cncn1)c1ccc(Cl)cc1` (stereo not given), the outcome is reported as “inactive”.
